# Assay results: PubChem BioAssay (EPA / NIEHS)
# Results filed as inconclusive are left out. Calls of active or inactive are those of the source. How the source made its calls: active means hit-call score of the fitted dose curve at least 0.9, where 1 is the maximum; inconclusive means response in the unintended direction; inactive means score below 0.9.
# Target: Bile acid receptor (Homo sapiens) (UniProt Q96RI1)
# Assay: OT_FXR_FXRSRC1_1440: Odyssey Thera (OT) 24-hour HEK293T Protein-Complementation Assay for Farnesoid X receptor/SRC-1 Co-activator (AID 2283384)
# Method: OT_FXR_FXRSRC1_1440 is a cell-based assay that uses HEK293T, a human kidney cell line, with measurements taken at 24 hours after chemical dosing in a 384-well plate.OT_FXR_FXRSRC1_1440 is one of one assay component(s) measured or calculated from the OT_FXR_FXRSRC1_1440 assay. It is designed to make measurements of protein fragment complementation, a form of binding reporter, as detected with fluorescence intensity signals by Protein-fragment Complementation technology.Data from the assay component OT_FXR_FXRSRC1_1440 was analyzed into 1 assay endpoint. This assay endpoint, OT_FXR_FXRSRC1_1440, was analyzed in the positive analysis fitting direction relative to DMSO as the negative control and baseline of activity. Using a type of binding reporter, measures of receptor for gain-of-signal activity can be used to understand the binding at the pathway-level as they relate to the gene NR1H4. Furthermore, this assay endpoint can be referred to as a primary readout, because the performed assay has only produced 1 assay endpoint. To generalize the intended target to other relatable targets, this assay endpoint is annotated to the nuclear receptor intended target family, where the subfamily is non-steroidal.
# Protein-fragment complementation assay, or PCA, is a method for the identification and quantification of protein-protein interactions. In the PCA, the proteins of interest ("bait" and "prey") are each covalently linked to fragments of a third protein (e.g. DHFR, which acts as a "reporter"). Interaction between the bait and the prey proteins brings the fragments of the reporter protein in close proximity to allow them to form a functional reporter protein whose activity can be measured.
# Bile acid receptor (Homo sapiens), sequence (Q96RI1 whole entry, looked up): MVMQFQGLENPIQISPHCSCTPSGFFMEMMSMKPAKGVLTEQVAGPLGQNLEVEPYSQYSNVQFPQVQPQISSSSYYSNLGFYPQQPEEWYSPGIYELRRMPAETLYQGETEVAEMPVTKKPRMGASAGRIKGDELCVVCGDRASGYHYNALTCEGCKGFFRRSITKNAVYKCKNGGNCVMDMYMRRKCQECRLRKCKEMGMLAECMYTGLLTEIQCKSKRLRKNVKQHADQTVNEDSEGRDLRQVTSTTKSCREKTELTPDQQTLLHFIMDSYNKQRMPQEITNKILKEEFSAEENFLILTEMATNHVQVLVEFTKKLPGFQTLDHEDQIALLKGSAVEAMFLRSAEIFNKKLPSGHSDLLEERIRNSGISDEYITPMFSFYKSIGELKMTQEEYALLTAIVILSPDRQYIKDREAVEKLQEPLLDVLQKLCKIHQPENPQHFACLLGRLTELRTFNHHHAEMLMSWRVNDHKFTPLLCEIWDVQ
Structure (SMILES),AC50,outcome
CCOc1ccc(N)cc1,46.8 µM (active),
CCCSP(=S)(OCC)Oc1ccc(SC)cc1 (configuration not stated),,inactive
CCOP(=S)(OCC)O/N=C(\C#N)c1ccccc1,,inactive
O=C(NC(=O)c1c(F)cccc1F)Nc1ccc(Cl)cc1,,inactive
CC1(C)[C@H](C(=O)O[C@H](C#N)c2cccc(Oc3ccccc3)c2)[C@@H]1/C=C(\Cl)C(F)(F)F,,inactive
O=S1(=O)OC(c2cc(Br)c(O)c(Br)c2)(c2cc(Br)c(O)c(Br)c2)c2ccccc21,,inactive
COCCl,,inactive
COC(=O)Nc1cccc(OC(=O)Nc2cccc(C)c2)c1,,inactive
N#Cc1cccnc1,,inactive
OCCCCO,,inactive
COc1nn(C(=O)NS(=O)(=O)c2ccccc2OC(F)(F)F)c(=O)n1C,,inactive
CCCCCCCCCCCCN(C)C,,inactive
CCC[CH2][Sn]([CH2]CCC)([CH2]CCC)[CH2]CCC,11.8 µM (active),
CCOCn1c(-c2ccc(Cl)cc2)c(C#N)c(Br)c1C(F)(F)F,3.05 µM (active),
CC(C)=CC1C(C(=O)OCc2cccc(Oc3ccccc3)c2)C1(C)C (configuration not stated),12.3 µM (active),
Cc1cc(Cl)ccc1OCCCC(=O)O,,inactive
O=C(O)C1(c2ccc3c(c2)OC[C@H](Cc2ccc(-c4ccccc4)cc2)[C@H]3O)CCCC1,90 µM (active),
O=S1OC[C@@H]2[C@H](CO1)[C@]1(Cl)C(Cl)=C(Cl)[C@@]2(Cl)C1(Cl)Cl (some centres not stated),68.1 µM (active),
O=C(CBr)c1ccc(O)cc1,,inactive
Cc1cc(Cl)ccc1O,,inactive
O=C(NC(=O)c1c(F)cccc1F)Nc1cc(Cl)c(OC(F)(F)C(F)C(F)(F)F)cc1Cl (configuration not stated),43.7 µM (active),
Nc1ccc(N)cc1,,inactive
